Compound activity from PubChem BioAssay.
An excerpt weighted towards active compounds, which were near 11% of everything screened.
L3MBTL1 inh: L3MBTL1 (human) inhibition; Q9Y468; Potency, µM (series often up to 57.1 µM), most hits filed as inhibitors; actives 0.66% (n = 230,000); AlphaScreen L3MBTL1–H3K9me1 peptide binding; note: nearly all actives have a fitted effect of over 60% in size
Target sequence (Q9Y468 whole entry, looked up): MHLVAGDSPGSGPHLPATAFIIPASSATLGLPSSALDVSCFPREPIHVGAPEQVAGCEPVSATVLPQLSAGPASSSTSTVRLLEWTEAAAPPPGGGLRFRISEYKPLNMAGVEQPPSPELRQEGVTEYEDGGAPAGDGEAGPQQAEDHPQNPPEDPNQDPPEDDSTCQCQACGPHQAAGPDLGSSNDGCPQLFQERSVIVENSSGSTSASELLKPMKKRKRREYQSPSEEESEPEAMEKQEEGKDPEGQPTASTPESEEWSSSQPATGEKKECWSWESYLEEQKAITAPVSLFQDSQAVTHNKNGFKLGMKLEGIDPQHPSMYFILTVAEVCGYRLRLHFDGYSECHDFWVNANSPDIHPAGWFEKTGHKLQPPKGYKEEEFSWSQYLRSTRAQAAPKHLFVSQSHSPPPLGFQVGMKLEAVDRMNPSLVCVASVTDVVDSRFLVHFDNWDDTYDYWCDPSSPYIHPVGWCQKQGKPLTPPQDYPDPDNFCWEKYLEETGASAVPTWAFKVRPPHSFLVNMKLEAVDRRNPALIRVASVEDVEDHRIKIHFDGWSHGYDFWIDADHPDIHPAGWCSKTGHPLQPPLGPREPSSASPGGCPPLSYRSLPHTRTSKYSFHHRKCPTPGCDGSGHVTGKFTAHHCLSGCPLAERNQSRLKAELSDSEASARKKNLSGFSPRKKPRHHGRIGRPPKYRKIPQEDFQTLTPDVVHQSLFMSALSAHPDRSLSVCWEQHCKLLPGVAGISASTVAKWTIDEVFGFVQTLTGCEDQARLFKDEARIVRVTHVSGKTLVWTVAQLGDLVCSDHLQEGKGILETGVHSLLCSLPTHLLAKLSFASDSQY
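AlphaScreen proximity signal between nickel-chelate acceptor and streptavidin donor beads (final 10 ug/mL) reports binding of 50 nM L3MBTL1 to 75 nM biotin-H3 K9me1 peptide; complex incubated with compounds 30 min at room temperature; cefsulodin titration as control.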
HP1b chromo inh: HP1-beta chromodomain-methylated histone interaction inhibition. P83916. AlphaScreen HP1-beta / biotin-H3K9me3 peptide binding. Potency, µM (top dose mostly 114 µM), hits mostly inhibitors. actives 0.56% (n = 390,000). AID 540317; note: nearly all actives have a fitted effect of over 70% in size
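HP1-beta protein (50 nM final) preincubated 30 min at room temperature with biotinylated H3(1-18)K9me3 peptide (50 nM) in PBS pH 7.4, 0.01% Tween-20, then compound added for 30 min. AlphaScreen streptavidin donor/nickel chelate acceptor beads (10 ug/mL final), 30 min dark, luminescence read.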
BAZ2B inh: BAZ2B (human) inhibition; Q9UIF8; AlphaScreen BAZ2B-H3K14Ac peptide displacement; Potency, µM (titrated, usually from 114 µM), most hits filed as inhibitors; actives 4.4% (n = 360,000); AID 504333; note: nearly all actives have a fitted effect of over 60% in size
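AlphaScreen luminescence quantifies BAZ2B engagement of H3K14Ac peptide; the protein and biotinylated peptide are both at 50 nM final, buffer PBS pH 7.4 with 0.01% Tween-20, all steps at room temperature.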
G9a inh: G9a (human) methyltransferase inhibition. Q96KQ7. G9a H3K9 monomethylation, AlphaScreen, 2 h. Potency, µM (doses to about 102 µM), hits mostly inhibitors. actives 8.8% (n = 350,000). AID 504332; note: nearly all actives have a fitted effect of over 75% in size
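Signal arises when biotinylated H3K9 peptide, once monomethylated, bridges streptavidin donor and antibody-captured acceptor beads. Enzyme at 20 nM was preincubated 15 min with test compounds; peptide 500 nM and SAM 20 uM then reacted for 2 h.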
JMJD2A Tudor: inhibitors of human JMJD2A Tudor domain; Potency, µM (series often up to 114 µM), most hits filed as inhibitors; actives 4.4% (n = 390,000); AlphaScreen JMJD2A-Tudor / H3K4me3 peptide binding; note: nearly all actives have a fitted effect of over 50% in size
Large screens that a line does not name were inactive; ! = a repeat was not active. Calls come from the whole dose curve; as a rule, active = well fitted inhibition curve with a large enough effect; inconclusive = small, poorly fitted or top-dose-only effect; inactive = no such curve, though single readings can be large or run the other way.

CC(=O)N/C(=C\c1ccccc1)C(=O)OC/C=C/c1ccccc1	none (no result: L3MBTL1 inh)
Cc1[nH]n(-c2ccccc2)c(=O)c1N=Nc1ccccc1	HP1b chromo inh inconclusive, BAZ2B inh 2.51µM, G9a inh 3.55µM, JMJD2A Tudor 11.2µM
CCN(Cc1ccccc1)C(=O)C1CCC(CNS(=O)(=O)c2ccc3c(c2)CCCC(=O)N3)CC1 (stereo not drawn)	none (no result: L3MBTL1 inh)
Cc1cccc(N2CCN(C(=O)c3cc4c(=O)n(C)c5ccccc5c4n3C)CC2C)c1 (stereo not drawn)	BAZ2B inh inconclusive, G9a inh 45µM, JMJD2A Tudor inconclusive (no result: L3MBTL1 inh)
C=CCOc1cccc(C(=O)N2CCCC(Nc3ccc4c(c3)OCCO4)C2)c1 (stereo not drawn)	BAZ2B inh 45µM, G9a inh inconclusive, JMJD2A Tudor inconclusive (no result: L3MBTL1 inh)
CCc1ccc(NC(=O)CNC(=O)[C@@H]2Cc3ccccc3CN2)cc1	G9a inh 79µM (no result: L3MBTL1 inh)
COc1ccc(S(=O)(=O)N2CCN(C(=O)/C=C/c3ccco3)CC2)cc1	G9a inh 25.1µM
CCOc1ccc(-c2nnc(-c3ccncc3)o2)cc1	HP1b chromo inh inconclusive, JMJD2A Tudor 50µM
O=C(OCc1ccco1)c1ccc2c(c1)N(Cc1ccc([N+](=O)[O-])cc1)C(=O)c1ccccc1S2	none (no result: L3MBTL1 inh)
O=c1c2ccccc2oc2cc(C#Cc3ccccn3)ccc12	none (no result: L3MBTL1 inh, BAZ2B inh, G9a inh)
C=CCN1C(=O)c2ccc(C(=O)N(CC)CC(=O)Nc3c(F)cccc3F)cc2C1=O	G9a inh inconclusive
CC1CCN(C(=O)c2nc[nH]c2C(=O)N2CCc3ccccc3C2)CC1	none
COc1ccc(C(=O)N2CCCC(Nc3ccc(C)c(C)c3)C2)cc1F (stereo not drawn)	HP1b chromo inh inconclusive, JMJD2A Tudor inconclusive (no result: L3MBTL1 inh)
COc1cccc(C(=O)CN2C3=NCCCN3c3ccccc32)c1	G9a inh inconclusive
CCc1ccc(-c2cc(C)no2)cc1S(=O)(=O)NCc1ccco1	BAZ2B inh inconclusive, G9a inh 71µM! (no result: L3MBTL1 inh)
Cc1ccc(C)c(N2CCN(S(=O)(=O)c3ccc(F)c(C(=O)Nc4ccc(Cl)cc4Cl)c3)CC2)c1	none (no result: L3MBTL1 inh)
COc1cc(OC)c(OC)cc1CN1CCN(Cc2ccc(SC)cc2)CC1	HP1b chromo inh inconclusive, BAZ2B inh 40µM, G9a inh 3.2µM, JMJD2A Tudor 20µM
CCOC(=O)c1cccnc1SC(CC)C(=O)N1CCOCC1 (stereo not drawn)	none
COc1cccc(-c2nc(CS(=O)(=O)CC(=O)Nc3c(C)cc(C)cc3C)c(C)o2)c1	BAZ2B inh inconclusive (no result: L3MBTL1 inh)
C=CCn1c(SCCN)nnc1-c1cccc(S(=O)(=O)N2CCOCC2)c1	JMJD2A Tudor 14µM (no result: L3MBTL1 inh, BAZ2B inh, G9a inh)
CCOC(=O)C1CCCN(C(=O)CCc2ccccc2)C1 (stereo not drawn)	none
CCNCCNC(=O)c1c(O)c2ccccc2n(CC)c1=O	G9a inh 11µM
CC1(C)Cc2c(C#N)c(N)sc(=S)c2CS1	HP1b chromo inh inconclusive, G9a inh 25µM, JMJD2A Tudor 50µM
Cc1cc(/C=C2\SC(=S)NC2=O)c(C)n1-c1cccc(O)c1	HP1b chromo inh inconclusive, BAZ2B inh 50µM, G9a inh 40µM
Cn1c(=S)[nH]c2cc(C(=O)N3CCN(Cc4cccs4)CC3)ccc2c1=O	none (no result: L3MBTL1 inh, BAZ2B inh, G9a inh)
COC(=O)c1nn(-c2ccc(C)cc2)c2nnc(Cc3ccccc3)c(=O)n12	G9a inh 18µM
O=C(COc1ccc(Cl)cc1Cl)Nc1ccc(C(=O)OC2CCCCC2)cc1	none (no result: L3MBTL1 inh)
Cc1ccc(Cl)cc1N1CCN(C(=O)CCCCCn2c(=O)[nH]c3ccccc3c2=O)CC1	JMJD2A Tudor inconclusive (no result: L3MBTL1 inh)
C#CCOCCOCCOCCNc1nc(N2CCN(C(=O)[C@H]([C@@H](C)CC)n3cc([C@@H](N)CO)nn3)CC2)nc(N2CCN(C(=O)[C@H]([C@@H](C)CC)n3cc([C@@H](N)Cc4ccc(O)cc4)nn3)CC2)n1	BAZ2B inh 28µM, JMJD2A Tudor 50µM
CN1CCN(C(=O)CCCN2C(=O)/C(=C/c3ccccc3)SC2=S)CC1	BAZ2B inh inconclusive, G9a inh inconclusive, JMJD2A Tudor inconclusive (no result: L3MBTL1 inh)
O=C(CSc1nnc(Cc2cc(=O)[nH]c(=O)[nH]2)n1-c1ccc(F)cc1)NC1CCCC1	G9a inh 79µM
Cc1cc(C)cc(C(=O)NC(CC(N)=O)c2ccc(N3CCN(C)CC3)c([N+](=O)[O-])c2)c1 (stereo not drawn)	G9a inh inconclusive
Cc1nc(S(=O)(=O)N2CCN(C3c4ccccc4-c4ccccc43)CC2)cn1C	BAZ2B inh inconclusive (no result: G9a inh)
